Screening data as filed in PubChem BioAssay.
This is a sample that favours compounds with a hit; in the whole collection about 2.5% have one here.
POLB inh: qHTS Assay for Inhibitors of DNA Polymerase Beta; Pol beta primer extension/strand displacement, fluorescence kinetic; Potency, µM (highest dose often 114 µM), for inactives: at the highest dose activity change, negative = inhibition, usual class: inhibitors; actives 1.3% (n = 340,000); also: potency is read from the fitted curve at half-maximal effect; % is scaled to controls: 0 for no effect and ±100 for the full control effect
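Curves were derived by four-parameter Hill fits of normalized qHTS data. The kinetic fluorescent primer-extension read was taken at 0 and 10 min after 50 nM substrate, following a 15 min room-temperature preincubation of 10 nM enzyme with compounds.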
L3MBTL1 inh: qHTS Assay for the Inhibitors of L3MBTL1 | AlphaScreen L3MBTL1–H3K9me1 peptide binding | Potency, µM (series often up to 57.1 µM), without a hit: at the top dose activity, negative = inhibition, most hits filed as inhibitors | Lethal(3)malignant brain tumor-like protein 1 (Homo sapiens), Q9Y468 | actives 0.66% (n = 230,000); also: potency is read from the fitted curve at half-maximal effect; % is scaled to controls: 0 for no effect and ±100 for the full control effect; nearly all actives have a fitted effect of over 60% in size
Target sequence (Q9Y468 whole entry, looked up): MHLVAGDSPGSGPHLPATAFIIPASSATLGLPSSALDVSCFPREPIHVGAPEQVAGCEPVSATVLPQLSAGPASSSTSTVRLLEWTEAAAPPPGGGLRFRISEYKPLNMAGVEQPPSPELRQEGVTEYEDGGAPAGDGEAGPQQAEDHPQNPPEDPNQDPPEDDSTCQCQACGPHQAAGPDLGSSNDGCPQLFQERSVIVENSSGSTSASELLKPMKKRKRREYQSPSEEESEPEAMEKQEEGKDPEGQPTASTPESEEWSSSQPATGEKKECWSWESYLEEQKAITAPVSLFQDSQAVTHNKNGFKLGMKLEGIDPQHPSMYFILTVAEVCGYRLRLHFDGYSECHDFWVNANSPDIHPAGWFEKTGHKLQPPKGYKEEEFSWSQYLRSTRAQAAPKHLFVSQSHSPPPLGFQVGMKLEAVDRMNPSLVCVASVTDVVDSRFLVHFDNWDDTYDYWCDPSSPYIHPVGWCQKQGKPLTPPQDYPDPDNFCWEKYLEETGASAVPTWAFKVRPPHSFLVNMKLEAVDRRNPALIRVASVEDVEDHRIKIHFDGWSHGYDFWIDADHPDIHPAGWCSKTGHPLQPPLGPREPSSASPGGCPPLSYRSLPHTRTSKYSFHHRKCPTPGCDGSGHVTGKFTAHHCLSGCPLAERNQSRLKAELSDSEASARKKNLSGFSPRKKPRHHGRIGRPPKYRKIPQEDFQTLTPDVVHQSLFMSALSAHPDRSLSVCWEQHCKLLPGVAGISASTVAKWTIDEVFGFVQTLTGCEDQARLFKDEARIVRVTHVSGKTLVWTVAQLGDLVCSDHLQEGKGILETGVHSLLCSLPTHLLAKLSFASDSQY
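Read-out is AlphaScreen signal from streptavidin donor and nickel chelate acceptor beads (10 ug/mL final each) bridging L3MBTL1 (50 nM) and biotinylated K9-monomethylated H3(1-15) peptide (75 nM), after 30 min compound exposure at room temperature.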
APE1 inh: qHTS Assay for Inhibitors of the Human Apurinic/apyrimidinic Endonuclease 1 (APE1). recombinant APE1, TAMRA/BHQ-2 abasic DNA cleavage fluorescence. Potency, µM (highest dose often 65.8 µM), for inactives: top-dose activity change, negative = inhibition, usual class: inhibitors. actives 0.35% (n = 350,000). AID 2517, 2012;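 also: potency is read from the fitted curve at half-maximal effect; plate controls were vehicle for no effect and reference inhibitor for full effect; nearly all actives have a fitted effect of over 55% in size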
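Substrate: short duplex with […] THF abasic site, 5'-TAMRA and 3'-BHQ-2, 50 nM final. APE1 at 0.75 nM, preincubated 15 min RT with compound. Fluorescence increase from first to third read measured activity.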
Pol iota inh: qHTS for Inhibitors of Polymerase Iota; DNA polymerase iota (Homo sapiens), Q9UNA4; Pol iota fluorescent replication assay, 10 min; Potency, µM (doses to about 115 µM), for inactives: at the highest dose activity, negative = inhibition, hits mostly inhibitors; actives 1% (n = 390,000); AID 588590, 2011; also: potency is read from the fitted curve at half-maximal effect
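Fluorescent replication assay read twice, at 0 min and 10 min after adding 50 nM (final) substrate. Enzyme (10 nM) and compounds were first incubated 15 min at room temperature; enzyme-free buffer wells were negative controls.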
Pol kappa inh-1: qHTS for Inhibitors of Polymerase Kappa | purified Pol kappa, fluorescent DNA synthesis assay, 10 min | Potency, µM (series often up to 107 µM), for inactives: at the highest dose activity, negative = inhibition, actives largely listed as inhibitors | actives 0.53% (n = 400,000); also: potency is read from the fitted curve at half-maximal effect; % is scaled to controls: 0 for no effect and ±100 for the full control effect
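50 nM final substrate added after 15 min RT preincubation of 10 nM Pol kappa with compound; fluorescence read at 0 and 10 min.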
Pol eta inh-1: qHTS for Inhibitors of Polymerase Eta. DNA polymerase eta (Homo sapiens), Q9Y253. actives 1.2% (n = 390,000). recombinant Pol eta, fluorescent DNA replication assay. Potency, µM (series often up to 114 µM), inactives show at the highest dose activity change, negative = inhibition, most hits filed as inhibitors; also: potency is read from the fitted curve at half-maximal effect; % is scaled to controls: 0 for no effect and ±100 for the full control effect
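Fluorescent replication assay: 50 nM final substrate added after a 15 min room-temperature compound preincubation with 10 nM enzyme. Signal taken at 0 min and again at 10 min.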
GALK inh confirm: Confirmation Assay for Inhibitors of Human Galactokinase (GALK); Potency, µM (series often up to 115 µM), without a hit: top-dose activity, negative = inhibition, actives largely listed as inhibitors; actives 70% (n = 150); purified GALK, Kinase-Glo ATP depletion luminescence; shares compounds with Pol eta inh-1
GALK redox cs: Confirmatory Assay for Inhibitors of Human Galactokinase (GALK): Phenol-HRP redox assay counterscreen | shares compounds with Pol eta inh-1 | Phenol red-HRP H2O2 redox cycling, absorbance 600 nm | Potency, µM (series often up to 115 µM), for the others: top-dose activity change, negative = H2O2 signal, hits mostly inhibitors | actives 40% (n = 150)
HEK293 viability: Secondary Assay for Inhibitors of Human Galactokinase (GALK): HEK-293 Cell Viability Assay; shares compounds with Pol eta inh-1; HEK-293 viability, ATP luminescence (CellTiter-Glo), 24/48 h; Potency, µM (doses to about 46.1 µM), inactives show top-dose activity change, negative = cytotoxicity, usual class: inhibitors; actives 10% (n = 170); AID 2547, 2010; also: potency is read from the fitted curve at half-maximal effect; % is scaled to controls: 0 for no effect and ±100 for the full control effect
Pol kappa inh-2: qHTS for Inhibitors of Polymerase Kappa: Confirmatory Assay for Cherry-picked Compounds; purified Pol-kappa, fluorescent strand-displacement substrate; Potency, µM, actives largely listed as inhibitors; AID 720501, 2013; actives 76% (n = 920); shares compounds with Pol eta inh-1; also: potency is read from the fitted curve at half-maximal effect
Pol eta inh-2: qHTS for Inhibitors of Polymerase Eta: Confirmatory Assay for Cherry-picked Compounds; AID 720502, 2013; actives 64% (n = 2,600); Potency, µM, most hits filed as inhibitors; shares compounds with Pol eta inh-1; Pol eta primer extension, TAMRA/BHQ fluorescence, 10 min; also: potency is read from the fitted curve at half-maximal effect
Numbers without * were called inactive; [ ] = remark or other dose. Calls follow the shape of the dose curve; as a rule, active = well fitted curve in the direction sought with a large enough effect; inconclusive = small, poorly fitted or top-dose-only effect, or another doubt; inactive = no such curve, though single readings can be large; an effect the other way counts as inactive or inconclusive.

How did O=C(COC(=O)c1ccc([N+](=O)[O-])s1)NC(c1ccccc1)c1ccccc1 do in these assays?
POLB inh: inconclusive; L3MBTL1 inh: inconclusive; APE1 inh: -5%; Pol iota inh: 91%; Pol kappa inh-1: -18%; Pol eta inh-1: -17%

How did O=C(c1ccco1)N(CCC(c1ccccc1)c1ccco1)Cc1ccccc1 (stereo not drawn) do in these assays?
POLB inh: 25µM*; L3MBTL1 inh: inconclusive; APE1 inh: inconclusive; Pol iota inh: 28µM*; Pol kappa inh-1: 79µM*; Pol eta inh-1: 22µM*; Pol kappa inh-2: 67*; Pol eta inh-2: inconclusive

How did Cc1ccc(C(=O)N/C(=C/c2ccco2)C(=O)NCc2ccco2)cc1 do in these assays?
POLB inh: 35µM*; APE1 inh: -11%; Pol iota inh: inconclusive; Pol kappa inh-1: inconclusive; Pol eta inh-1: 32µM*; Pol kappa inh-2: 60*; Pol eta inh-2: 76*

How did COc1ccc(CC(=O)NCc2ccc(Cl)cc2)cc1S(=O)(=O)N1CCOCC1 do in these assays?
L3MBTL1 inh: 0%; APE1 inh: 16%; Pol iota inh: 21%; Pol kappa inh-1: -8%; Pol eta inh-1: inconclusive

What do the screens show for `Cc1ccc2nc3sc(C(=O)NCc4ccco4)c(N)c3cc2c1`?
POLB inh: inconclusive; L3MBTL1 inh: -1%; APE1 inh: -2%; Pol iota inh: 6%; Pol kappa inh-1: -6%; Pol eta inh-1: inconclusive

How did CCNc1nc(NCC)nc(OCC(=O)O)n1 do in these assays?
POLB inh: 13%; APE1 inh: 3%; Pol iota inh: 18%; Pol kappa inh-1: -14%; Pol eta inh-1: -2%

How did CC(/C=C/c1ccc(Cl)o1)=C\C(=O)O do in these assays?
POLB inh: 32µM*; L3MBTL1 inh: inconclusive; APE1 inh: inconclusive; Pol iota inh: inconclusive; Pol kappa inh-1: -26%; Pol eta inh-1: 22µM*; Pol eta inh-2: 48*

Results for COc1ccc(-n2c(C)cc(/C=C3\C(=N)N4N=C(CC(=O)N5CCOCC5)SC4=NC3=O)c2C)c(OC)c1 ?
POLB inh: inconclusive; APE1 inh: -13%; Pol iota inh: 45µM*; Pol kappa inh-1: inconclusive; Pol eta inh-1: 40µM*; Pol eta inh-2: inconclusive

Results for CCOc1ccc(NS(=O)(=O)c2ccc(NC(=O)N3CCCC3)cc2)cc1 ?
POLB inh: 14%; Pol iota inh: -6%; Pol kappa inh-1: -6%[60.1 µM]; Pol eta inh-1: 4%

What do the screens show for `O=C(CCC1N=C2c3ccccc3N=C(SCC(=O)NCc3ccco3)N2C1=O)NCc1ccco1` (stereo not drawn)?
POLB inh: 32µM*; APE1 inh: inconclusive; Pol iota inh: 13µM*; Pol kappa inh-1: inconclusive; Pol eta inh-1: inconclusive; Pol eta inh-2: inconclusive

What do the screens show for `Cc1oc(C(=O)O)cc1COc1ccc2c3c(c(=O)oc2c1)CCC3`?
POLB inh: 35µM*; APE1 inh: -4%; Pol iota inh: -19%; Pol kappa inh-1: inconclusive; Pol eta inh-1: 18µM*; Pol eta inh-2: inconclusive

Results for O=C1c2ccccc2C(=O)c2c(O)ccc(O)c21 ?
APE1 inh: 9%

How did O=C(Cn1cc(S(=O)(=O)N2CCCC2)c(S(=O)(=O)N2CCCC2)c1)Nc1ccc(F)cc1 do in these assays?
POLB inh: -25%; Pol iota inh: 26%; Pol kappa inh-1: -4%[60.1 µM]; Pol eta inh-1: -25%

Results for O=C(CCN1C(=O)/C(=C\C=C\c2ccccc2)SC1=S)Nc1ccccc1C(=O)O ?
POLB inh: 38%; APE1 inh: 15%; Pol iota inh: inconclusive; Pol kappa inh-1: inconclusive; Pol eta inh-1: 25µM*; Pol eta inh-2: inconclusive

How did CCOc1cc(/C=C2\N=C(SC)SC2=O)cc([N+](=O)[O-])c1OC(C)=O do in these assays?
POLB inh: 22µM*; L3MBTL1 inh: inconclusive; APE1 inh: -9%; Pol iota inh: inconclusive; Pol kappa inh-1: 45µM*; Pol eta inh-1: inconclusive; Pol kappa inh-2: 84*

How did CCCCNC(=O)[C@@H]1CC=C[C@@H]2CCN(Cc3ccccc3)C(=O)[C@@H]21 do in these assays?
Pol iota inh: 14%; Pol kappa inh-1: -25%
